Assay results as given in the supplement of paper PMC10849652.
Targets with a hit are over-represented here; the source holds about 8,800 in all. About 0.5% of all pairs of compound and target were hits. A number with no mark means an inactive call.

Compound: c1ccc([C@@H]2C[C@H]2NC2CCNCC2)cc1
Test: log2 fold change, soluble protein after heating vs DMSO (PISA); higher = thermal stabilisation; K562 lysate, 10 uM; active = over 0.2 and 3.5 SD of the protein, either way, in both replicates (recomputed)
Method in brief: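 Quantification was by TMTpro 16plex LC-MS/MS with equalised channel sums, applied to the supernatant after 21,000xg for 90 min. Samples were crude K562 extract at 1 mg/mL protein in PBS pH 7.4 with 1 mM MgCl2, treated with 10 μM compound for 30 min, heated for 3 min across 48°C-58°C, pooled and brought to 0.5% NP-40 at 4°C. Values are log-two fold changes in thermal stability relative to solvent controls, from duplicates.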

Chain of UniProt P17480 (P17480 whole entry, looked up): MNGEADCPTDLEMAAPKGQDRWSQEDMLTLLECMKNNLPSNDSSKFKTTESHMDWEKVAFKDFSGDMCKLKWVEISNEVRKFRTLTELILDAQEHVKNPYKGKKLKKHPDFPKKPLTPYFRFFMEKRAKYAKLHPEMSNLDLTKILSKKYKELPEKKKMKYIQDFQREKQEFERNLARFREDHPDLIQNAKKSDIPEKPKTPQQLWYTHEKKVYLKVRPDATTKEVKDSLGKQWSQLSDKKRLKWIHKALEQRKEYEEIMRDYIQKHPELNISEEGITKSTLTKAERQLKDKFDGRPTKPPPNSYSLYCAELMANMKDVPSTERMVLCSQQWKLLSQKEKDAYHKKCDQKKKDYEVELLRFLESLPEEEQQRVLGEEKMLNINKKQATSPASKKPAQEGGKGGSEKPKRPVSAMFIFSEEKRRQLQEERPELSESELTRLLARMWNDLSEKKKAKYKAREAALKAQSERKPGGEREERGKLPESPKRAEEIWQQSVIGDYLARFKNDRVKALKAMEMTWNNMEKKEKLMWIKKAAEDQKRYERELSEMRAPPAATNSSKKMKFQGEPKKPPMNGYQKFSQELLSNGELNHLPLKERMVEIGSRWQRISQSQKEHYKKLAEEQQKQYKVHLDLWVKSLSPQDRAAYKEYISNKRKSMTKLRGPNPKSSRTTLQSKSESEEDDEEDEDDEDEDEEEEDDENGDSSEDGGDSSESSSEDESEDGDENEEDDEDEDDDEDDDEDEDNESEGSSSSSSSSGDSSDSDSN
Chain of UniProt Q15813 (Q15813 whole entry, looked up): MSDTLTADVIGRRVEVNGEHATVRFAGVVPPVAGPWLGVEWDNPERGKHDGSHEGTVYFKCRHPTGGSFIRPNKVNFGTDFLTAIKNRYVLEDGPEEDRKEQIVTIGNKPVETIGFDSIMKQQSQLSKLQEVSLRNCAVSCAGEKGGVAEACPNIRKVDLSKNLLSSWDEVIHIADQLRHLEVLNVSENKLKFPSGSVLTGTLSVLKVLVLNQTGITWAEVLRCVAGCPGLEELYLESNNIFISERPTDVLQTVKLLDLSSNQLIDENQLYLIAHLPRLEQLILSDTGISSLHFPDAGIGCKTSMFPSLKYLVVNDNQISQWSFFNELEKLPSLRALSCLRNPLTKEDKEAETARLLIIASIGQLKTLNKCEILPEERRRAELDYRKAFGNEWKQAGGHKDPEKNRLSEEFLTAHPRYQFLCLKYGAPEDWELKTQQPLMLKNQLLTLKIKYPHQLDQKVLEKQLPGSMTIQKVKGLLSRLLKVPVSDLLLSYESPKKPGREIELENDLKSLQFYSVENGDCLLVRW
Chain of UniProt Q14CS0 (Q14CS0 whole entry, looked up): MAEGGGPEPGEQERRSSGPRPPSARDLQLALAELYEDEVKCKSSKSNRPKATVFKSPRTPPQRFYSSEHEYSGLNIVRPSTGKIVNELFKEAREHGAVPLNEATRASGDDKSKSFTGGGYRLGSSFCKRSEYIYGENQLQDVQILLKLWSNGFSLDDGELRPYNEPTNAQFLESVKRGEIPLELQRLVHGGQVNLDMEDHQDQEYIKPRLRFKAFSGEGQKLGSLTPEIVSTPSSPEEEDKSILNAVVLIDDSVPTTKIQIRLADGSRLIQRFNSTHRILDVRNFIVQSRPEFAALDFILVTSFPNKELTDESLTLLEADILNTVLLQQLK
Chain of UniProt O95801 (O95801 whole entry, looked up): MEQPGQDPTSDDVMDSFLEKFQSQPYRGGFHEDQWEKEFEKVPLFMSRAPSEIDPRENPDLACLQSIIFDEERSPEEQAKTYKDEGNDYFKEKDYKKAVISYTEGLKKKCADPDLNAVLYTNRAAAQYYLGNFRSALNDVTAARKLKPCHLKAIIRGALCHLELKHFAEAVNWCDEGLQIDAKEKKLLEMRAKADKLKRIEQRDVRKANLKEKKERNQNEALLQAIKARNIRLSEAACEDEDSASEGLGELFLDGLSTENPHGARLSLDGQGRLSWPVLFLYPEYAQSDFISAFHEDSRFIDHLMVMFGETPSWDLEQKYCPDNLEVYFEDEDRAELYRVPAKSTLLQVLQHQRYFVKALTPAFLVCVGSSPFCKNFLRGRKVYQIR
Chain of UniProt Q86UE8 (Q86UE8 whole entry, looked up): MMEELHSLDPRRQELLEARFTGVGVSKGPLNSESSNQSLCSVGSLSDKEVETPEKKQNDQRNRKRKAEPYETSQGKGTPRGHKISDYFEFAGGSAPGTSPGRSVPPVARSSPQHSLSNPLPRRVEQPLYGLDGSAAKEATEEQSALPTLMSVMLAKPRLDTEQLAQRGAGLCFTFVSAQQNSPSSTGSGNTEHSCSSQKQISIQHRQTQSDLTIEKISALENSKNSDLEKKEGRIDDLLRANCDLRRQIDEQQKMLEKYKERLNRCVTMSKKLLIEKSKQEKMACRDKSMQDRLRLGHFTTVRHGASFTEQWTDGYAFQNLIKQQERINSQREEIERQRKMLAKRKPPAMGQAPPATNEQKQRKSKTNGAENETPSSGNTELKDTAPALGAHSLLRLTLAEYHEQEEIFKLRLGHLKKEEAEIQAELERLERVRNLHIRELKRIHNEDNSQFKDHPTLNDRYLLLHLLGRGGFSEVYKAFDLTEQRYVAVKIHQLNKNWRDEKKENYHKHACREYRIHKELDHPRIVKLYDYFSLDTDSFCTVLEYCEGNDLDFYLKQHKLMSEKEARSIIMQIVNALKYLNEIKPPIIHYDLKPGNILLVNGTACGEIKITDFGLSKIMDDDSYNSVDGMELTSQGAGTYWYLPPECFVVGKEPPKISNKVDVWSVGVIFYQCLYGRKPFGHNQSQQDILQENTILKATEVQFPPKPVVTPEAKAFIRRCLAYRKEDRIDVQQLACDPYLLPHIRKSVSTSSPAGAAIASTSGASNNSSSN
Chain of UniProt Q14139 (Q14139 whole entry, looked up): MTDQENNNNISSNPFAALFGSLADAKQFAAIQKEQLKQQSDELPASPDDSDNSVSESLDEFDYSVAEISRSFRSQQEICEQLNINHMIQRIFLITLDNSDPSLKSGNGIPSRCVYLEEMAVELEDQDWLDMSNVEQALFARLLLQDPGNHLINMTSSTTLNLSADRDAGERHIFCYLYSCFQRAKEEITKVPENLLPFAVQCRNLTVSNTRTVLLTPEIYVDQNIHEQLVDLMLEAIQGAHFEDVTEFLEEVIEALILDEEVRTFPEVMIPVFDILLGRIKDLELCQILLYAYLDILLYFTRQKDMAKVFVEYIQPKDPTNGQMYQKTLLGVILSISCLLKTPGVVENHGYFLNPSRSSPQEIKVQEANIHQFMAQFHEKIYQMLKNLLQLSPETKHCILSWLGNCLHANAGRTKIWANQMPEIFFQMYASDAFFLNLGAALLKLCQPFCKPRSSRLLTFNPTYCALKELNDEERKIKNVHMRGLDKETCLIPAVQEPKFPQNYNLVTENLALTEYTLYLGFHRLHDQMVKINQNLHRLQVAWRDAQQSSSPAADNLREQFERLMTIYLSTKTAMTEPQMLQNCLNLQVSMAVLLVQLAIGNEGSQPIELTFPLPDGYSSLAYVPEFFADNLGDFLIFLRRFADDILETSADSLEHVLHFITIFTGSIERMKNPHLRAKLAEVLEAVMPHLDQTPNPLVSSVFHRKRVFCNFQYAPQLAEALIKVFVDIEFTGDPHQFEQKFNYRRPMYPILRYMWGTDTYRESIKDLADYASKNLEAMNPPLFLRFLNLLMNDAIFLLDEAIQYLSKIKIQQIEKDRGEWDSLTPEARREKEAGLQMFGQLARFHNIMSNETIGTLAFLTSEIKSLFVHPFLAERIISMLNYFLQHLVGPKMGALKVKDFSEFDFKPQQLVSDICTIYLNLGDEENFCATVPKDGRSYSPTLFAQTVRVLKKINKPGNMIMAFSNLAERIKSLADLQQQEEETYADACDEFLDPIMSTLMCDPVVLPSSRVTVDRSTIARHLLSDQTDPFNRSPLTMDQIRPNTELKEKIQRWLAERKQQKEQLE
Chain of UniProt Q9UNS1 (Q9UNS1 whole entry, looked up): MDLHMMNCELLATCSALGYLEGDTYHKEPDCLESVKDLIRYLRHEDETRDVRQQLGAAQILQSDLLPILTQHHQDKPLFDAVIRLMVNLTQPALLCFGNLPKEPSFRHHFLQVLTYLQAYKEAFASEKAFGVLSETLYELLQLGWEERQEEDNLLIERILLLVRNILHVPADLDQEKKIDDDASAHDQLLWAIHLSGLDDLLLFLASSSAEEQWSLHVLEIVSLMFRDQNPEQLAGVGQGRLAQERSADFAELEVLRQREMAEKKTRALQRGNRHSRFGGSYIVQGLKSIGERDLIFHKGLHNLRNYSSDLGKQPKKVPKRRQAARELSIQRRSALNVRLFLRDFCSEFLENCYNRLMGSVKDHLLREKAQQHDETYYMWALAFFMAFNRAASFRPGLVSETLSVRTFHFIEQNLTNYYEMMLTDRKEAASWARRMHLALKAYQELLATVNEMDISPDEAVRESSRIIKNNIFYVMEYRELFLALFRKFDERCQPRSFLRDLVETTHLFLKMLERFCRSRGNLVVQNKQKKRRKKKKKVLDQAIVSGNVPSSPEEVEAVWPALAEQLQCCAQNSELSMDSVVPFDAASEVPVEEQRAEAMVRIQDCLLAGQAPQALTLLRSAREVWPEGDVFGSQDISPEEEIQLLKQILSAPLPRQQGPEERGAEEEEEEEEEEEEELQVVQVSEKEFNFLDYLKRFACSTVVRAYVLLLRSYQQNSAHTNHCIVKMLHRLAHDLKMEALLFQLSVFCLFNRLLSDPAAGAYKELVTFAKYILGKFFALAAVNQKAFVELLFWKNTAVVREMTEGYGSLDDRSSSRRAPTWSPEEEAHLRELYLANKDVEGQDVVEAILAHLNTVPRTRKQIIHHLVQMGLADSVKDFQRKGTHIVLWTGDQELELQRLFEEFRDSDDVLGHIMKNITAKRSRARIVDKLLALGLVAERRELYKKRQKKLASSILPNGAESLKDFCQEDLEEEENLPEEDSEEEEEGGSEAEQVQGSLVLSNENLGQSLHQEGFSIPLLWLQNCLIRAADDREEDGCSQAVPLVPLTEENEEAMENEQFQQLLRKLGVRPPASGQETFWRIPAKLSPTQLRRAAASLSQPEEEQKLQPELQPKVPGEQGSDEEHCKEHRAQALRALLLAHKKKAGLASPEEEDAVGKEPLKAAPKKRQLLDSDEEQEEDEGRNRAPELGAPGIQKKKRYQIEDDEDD

How did the log2 fold change turn out when TNPO3 (UniProt Q9Y5L0) was run?
The log2 fold change was -0.029.

Which log2 fold change does the source give for TXNIP (UniProt Q9H3M7) here?
Its log2 fold change is 0.087.

TPD52L2 isoform 7 (UniProt O43399) was tested. Which log2 fold change did it give?
Its log2 fold change is -0.058.

TOX4 (UniProt O94842) was tested. Which log2 fold change did it give?
The log2 fold change was -0.146.

For UFM1 (UniProt P61960), which log2 fold change is on record?
Its log2 fold change is 0.297.

With UBE4A isoform 2 (UniProt Q14139) as the target, how does the log2 fold change read?
Its log2 fold change is 0.051.

Which log2 fold change does the source give for UBTF (UniProt P17480) here?
Its log2 fold change is 0.069.

For UFSP2 (UniProt Q9NUQ7), which log2 fold change is on record?
The log2 fold change was 0.022.

With TIMELESS (UniProt Q9UNS1) as the target, how does the log2 fold change read?
Its log2 fold change is 0.02.

For TPM1 isoform 4 (UniProt P09493), which log2 fold change is on record?
The log2 fold change was 0.056.

For TPM3 (UniProt P06753), which log2 fold change is on record?
The log2 fold change was 0.057.

How did the log2 fold change turn out when UBR5 (UniProt O95071) was run?
Its log2 fold change is 0.01.

TSFM (UniProt P43897) was tested. Which log2 fold change did it give?
The log2 fold change was -0.092.

For TEX30 (UniProt Q5JUR7), which log2 fold change is on record?
Its log2 fold change is -0.038.

Which log2 fold change does the source give for TLK2 isoform 2 (UniProt Q86UE8) here?
Its log2 fold change is -0.075.

For TTC4 (UniProt O95801), which log2 fold change is on record?
Its log2 fold change is -0.013.

With TBCE (UniProt Q15813) as the target, how does the log2 fold change read?
The log2 fold change was 0.015.

How did the log2 fold change turn out when TBC1D2B (UniProt Q9UPU7) was run?
Its log2 fold change is -0.008.

Which log2 fold change does the source give for TUBB2A (UniProt Q13885) here?
The log2 fold change was -0.015.

With TUBGCP3 (UniProt Q96CW5) as the target, how does the log2 fold change read?
Its log2 fold change is 0.037.

How did the log2 fold change turn out when UBXN2B (UniProt Q14CS0) was run?
The log2 fold change was 0.014.

For TTMP isoform 3 (UniProt Q5BVD1), which log2 fold change is on record?
Its log2 fold change is -0.498.

With UBL4A (UniProt P11441) as the target, how does the log2 fold change read?
The log2 fold change was 0.073.
